In PubChem BioAssay:
The source made the active and inactive calls. Unless noted, no stated cut-off is given here; in the data, active means inhibition above about 44%; inactive means the rest.

System: not listed separately
Test: StAR promoter reporter inhibitors, counter-screen for LRH-1 inverse agonist project, cell-based, luminescence, high throughput (AID 651611; in the data active means inhibition above about 28%)
Settings: StAR promoter luciferase reporter counterscreen, at 3.6 µM, active compounds read high

| SMILES | inhibition |
| --- | --- |
| CN(c1ccc2nc3ccccc3c(=O)n2n1)C1CCCCC1 | 59.8% (active) |
| Cc1cccc(NC(=O)c2ccc([N+](=O)[O-])o2)c1 | 21.1% (inactive) |
| Cn1nccc1C(=O)NC1CCCc2c1cnn2-c1ccc(F)cc1F (stereo not drawn) | 20.2% (inactive) |
| C[C@@H]1C[C@@H]2O[C@H]2/C=C\C=C\C(=O)Cc2c(Cl)c(O)cc(O)c2C(=O)O1 | 55.7% (active) |
| COc1ccc(C(=O)Nc2ccccc2C(=O)N/N=C/c2ccc(O)c(OC)c2)cc1 | 19% (inactive) |

Biological target: Nuclear receptor subfamily 5 group A member 2 (Homo sapiens) (UniProt O00482)
Test: LRH-1 (NR5A2) inverse agonists, retest, confirmation, cell-based, luminescence (AID 651613; in the data active means inhibition above about 42%;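 further: HEK293T cells co-transfected with LRH-1 and StAR promoter luciferase reporter; 0% = vehicle wells and 100% = parental cells lacking receptor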)
Settings: cell-based LRH-1 luciferase reporter, inverse agonism; at 3.6 µM; active compounds read high

Chain of Nuclear receptor subfamily 5 group A member 2 (Homo sapiens) (O00482 whole entry, looked up): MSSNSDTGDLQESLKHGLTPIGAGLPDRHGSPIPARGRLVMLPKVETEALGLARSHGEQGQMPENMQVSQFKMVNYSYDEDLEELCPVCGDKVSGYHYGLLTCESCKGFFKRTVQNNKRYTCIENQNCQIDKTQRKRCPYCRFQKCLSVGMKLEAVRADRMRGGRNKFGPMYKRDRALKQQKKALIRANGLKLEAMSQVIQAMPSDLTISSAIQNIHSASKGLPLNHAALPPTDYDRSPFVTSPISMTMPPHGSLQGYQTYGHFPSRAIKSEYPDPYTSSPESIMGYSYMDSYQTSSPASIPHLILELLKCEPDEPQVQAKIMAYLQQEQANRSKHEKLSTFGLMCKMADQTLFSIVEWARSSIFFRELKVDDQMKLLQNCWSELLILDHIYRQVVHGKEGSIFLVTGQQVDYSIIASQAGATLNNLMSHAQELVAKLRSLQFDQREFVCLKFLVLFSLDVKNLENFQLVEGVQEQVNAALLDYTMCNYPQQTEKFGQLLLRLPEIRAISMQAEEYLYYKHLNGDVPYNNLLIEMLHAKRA

| SMILES | inhibition |
| --- | --- |
| CN(c1ccc2nc3ccccc3c(=O)n2n1)C1CCCCC1 | 14.8% (inactive) |
| Cc1cccc(NC(=O)c2ccc([N+](=O)[O-])o2)c1 | 58.8% (active) |
| Cn1nccc1C(=O)NC1CCCc2c1cnn2-c1ccc(F)cc1F (stereo not drawn) | 62.8% (active) |
| C[C@@H]1C[C@@H]2O[C@H]2/C=C\C=C\C(=O)Cc2c(Cl)c(O)cc(O)c2C(=O)O1 | 68.5% (active) |
| COc1ccc(C(=O)Nc2ccccc2C(=O)N/N=C/c2ccc(O)c(OC)c2)cc1 | -69.7% (inactive) |

Biological target: Steroidogenic factor 1 (Homo sapiens) (UniProt Q13285)
Test: SF1 (NR5A1) inverse agonists, counter-screen for LRH-1 inverse agonist project, cell-based, luminescence, high throughput (AID 651614);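 further: cells cotransfected with StAR promoter reporter and SF1 expression vector; 0% = vehicle on cells with receptor and 100% = vehicle on cells lacking receptor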
Settings: cell-based SF1 luciferase reporter, at 3.6 µM, active compounds read high

Chain of Steroidogenic factor 1 (Homo sapiens) (Q13285 whole entry, looked up): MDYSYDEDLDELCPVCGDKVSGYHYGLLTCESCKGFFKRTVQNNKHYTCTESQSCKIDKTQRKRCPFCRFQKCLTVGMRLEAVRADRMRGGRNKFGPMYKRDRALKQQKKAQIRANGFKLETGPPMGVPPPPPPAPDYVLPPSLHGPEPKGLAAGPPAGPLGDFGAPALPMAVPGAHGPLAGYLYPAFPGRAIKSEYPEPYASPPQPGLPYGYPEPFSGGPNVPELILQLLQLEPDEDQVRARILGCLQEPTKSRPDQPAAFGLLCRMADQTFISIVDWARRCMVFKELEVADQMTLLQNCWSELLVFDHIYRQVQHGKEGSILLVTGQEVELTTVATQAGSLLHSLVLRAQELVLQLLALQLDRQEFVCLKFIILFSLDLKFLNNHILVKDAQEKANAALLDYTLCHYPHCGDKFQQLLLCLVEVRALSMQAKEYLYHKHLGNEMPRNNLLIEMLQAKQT

| SMILES | inhibition |
| --- | --- |
| CN(c1ccc2nc3ccccc3c(=O)n2n1)C1CCCCC1 | 57.6% (active) |
| Cc1cccc(NC(=O)c2ccc([N+](=O)[O-])o2)c1 | 57% (active) |
| Cn1nccc1C(=O)NC1CCCc2c1cnn2-c1ccc(F)cc1F (stereo not drawn) | 67.1% (active) |
| C[C@@H]1C[C@@H]2O[C@H]2/C=C\C=C\C(=O)Cc2c(Cl)c(O)cc(O)c2C(=O)O1 | 56.9% (active) |
| COc1ccc(C(=O)Nc2ccccc2C(=O)N/N=C/c2ccc(O)c(OC)c2)cc1 | 11.7% (inactive) |

System: not listed separately
Test: VP16 transactivation reporter inhibitors, counter-screen for LRH-1 inverse agonist project, cell-based, luminescence, high throughput (AID 651615; in the data active means inhibition above about 33%)
Settings: Gal4-VP16 luciferase reporter cells, at 3.6 µM, active compounds read high

| SMILES | inhibition |
| --- | --- |
| CN(c1ccc2nc3ccccc3c(=O)n2n1)C1CCCCC1 | 18% (inactive) |
| Cc1cccc(NC(=O)c2ccc([N+](=O)[O-])o2)c1 | -13.2% (inactive) |
| Cn1nccc1C(=O)NC1CCCc2c1cnn2-c1ccc(F)cc1F (stereo not drawn) | 57.1% (active) |
| C[C@@H]1C[C@@H]2O[C@H]2/C=C\C=C\C(=O)Cc2c(Cl)c(O)cc(O)c2C(=O)O1 | 79.3% (active) |
| COc1ccc(C(=O)Nc2ccccc2C(=O)N/N=C/c2ccc(O)c(OC)c2)cc1 | -41.2% (inactive) |

System: transactivating tegument protein VP16 (Human herpesvirus 1)
Test: VP16 transactivation reporter inhibitors, counter-screen for SRC2 inhibitor project, cell-based, luminescence, single concentration (AID 652007; in the data active means inhibition above about 36%)
Settings: cell-based VP16 transactivation luciferase reporter, at 8.9 µM, active compounds read high

| SMILES | inhibition |
| --- | --- |
| CN(c1ccc2nc3ccccc3c(=O)n2n1)C1CCCCC1 | 50.9% (active) |
| CCOc1cc(C(=O)N2CCc3cc(OC)c(OC)cc3C2)ccc1OC(F)F | -28% (inactive) |
| COc1ccc(C(=O)Nc2ccccc2C(=O)N/N=C/c2ccc(O)c(OC)c2)cc1 | 64.8% (active) |
